Bioassay records: PubChem, National Center for Advancing Translational Sciences (NCATS)
Rows were chosen to be rich in hits. Some 4.7% of all compounds tested hit in one or more screens of this group.
D1 potentiator: potentiators of human D1 dopamine receptor. AID 504651. 0.036% of 360,000 active. P21728. HEK293 TREx D1 cells, calcium flux, dopamine EC20 potentiation. potentiation, % at 10 µM; in the data active = potentiation above about 30%; note: 0% is about no effect
Target sequence (P21728 whole entry, looked up): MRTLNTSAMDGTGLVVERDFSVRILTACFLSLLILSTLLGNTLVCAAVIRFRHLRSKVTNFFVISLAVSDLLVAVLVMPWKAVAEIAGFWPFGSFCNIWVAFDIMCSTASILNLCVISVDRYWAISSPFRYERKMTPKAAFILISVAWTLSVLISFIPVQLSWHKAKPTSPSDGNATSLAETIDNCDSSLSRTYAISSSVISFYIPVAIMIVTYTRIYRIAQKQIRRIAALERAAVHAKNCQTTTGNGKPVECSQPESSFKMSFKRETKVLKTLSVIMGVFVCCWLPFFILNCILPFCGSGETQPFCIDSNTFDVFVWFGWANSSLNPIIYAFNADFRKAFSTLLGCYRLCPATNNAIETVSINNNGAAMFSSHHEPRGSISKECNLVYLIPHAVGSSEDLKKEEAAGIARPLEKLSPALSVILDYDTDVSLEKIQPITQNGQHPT
D1 antag: antagonists of human D1 dopamine receptor; P21728; HEK293 TREx D1 cells, calcium flux, dopamine EC80; hits give low values; 3.2% of 360,000 active; activity change, negative = inhibition, % at 10 µM; in the data active = activity change below about -30%; note: % is set by controls: 0 for no effect and ±100 for the full control effect
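Inducible Hek293 Trex D1 cells (tetracycline, overnight, 30 C). Calcium dye 30–90 min RT. Antagonist mode: EC80 dopamine added after 180 s compound read.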
TRHR PAM: allosterically enhances the human TRH receptor; TRHR cells, fluo-8 calcium fluorescence, EC20 TRH enhancement; enhancement, % at 2 µM; 0.66% of 360,000 active; P34981; AID 493056; in the data active = enhancement above about 30%; note: 0% is about no effect
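TRHR-expressing cells loaded with fluo-8 calcium dye were read kinetically (ex 480/em 530) during compound addition, then stimulated with an EC20 of TRH (10 nM final). Enhancement of the Gq-mediated intracellular calcium response was scored.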
D1 agonist: activates the human D1 dopamine receptor; HEK293 T-REx D1 cells, calcium flux, agonist mode; P21728; 1% of 360,000 active; AID 504660; activation, % at 2 µM; note: 0% is about no effect
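Tetracycline-induced HEK293 TREx D1 cells, force-coupled to calcium signalling, were dye-loaded with a no-wash calcium kit. Compound was pin-added after a 10 s baseline. Fluorescence was read kinetically at 1 cycle/s for 180 s, with calcium rises flagged as agonism.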
TRHR agonist: TRH receptor (human) agonism. P34981. TRHR cells, calcium flux fluo-8, FDSS agonist mode. activation, % at 2 µM. 0.18% of 360,000 active. AID 493084; note: 0% is about no effect
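Agonist-mode FDSS calcium read (Ex 480/Em 530, 1 s cycles) in 1536-well TRHR cells with fluo-8 dye, after 10-cycle baseline and 23 nL compound addition; TRH at EC20 (10 nM final) added afterwards for the enhancer phase.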
Starred values were filed as active, the others as inactive; . = not tested or not shown. Cut-off read from the data, not from the text of the source, unless noted: active = activation above about 30%; inactive = the rest.

SMILES	D1 potentiator	D1 antag	TRHR PAM	D1 agonist	TRHR agonist
COc1ccc(S(=O)(=O)N2CCOCC2)cc1NC(=O)[C@@H]1CCCN1C(=O)c1cccs1	-2	2	1	0	0
COc1ccc(/C=C/C(=O)OCC(=O)c2ccc3c(c2)NC(=O)CO3)cc1	30*	8	15	1	1
CN(C)S(=O)(=O)c1cccc(NC(=O)COC(=O)CCC(=O)c2cccs2)c1	-1	-34*	4	5	0
O=C(COc1ccc(F)cc1)Nc1ccc(S(=O)(=O)N(Cc2ccccc2)c2ccccc2)cc1	0	-4	-1	27	-1
CN(C)CCNS(=O)(=O)c1ccc(N2CCc3ccccc32)c([N+](=O)[O-])c1	-5	-3	-5	64*	-1
CCCN(C(=O)CSCc1ccccc1C)c1c(N)n(Cc2ccccc2)c(=O)[nH]c1=O	-6	19	-4	3	0
Cc1cc(-c2csc3nc[nH]c(=S)c23)cc(C)c1C	-5	-49*	-7	17	-2
CCOCCCNC(=O)CN1C(=O)c2c(c3ccccc3n2C)C1c1ccc(OC)cc1 (stereo not drawn)	5	17	0	-1	-1
CCOc1ccc(NS(=O)(=O)c2ccc(C(=O)NCc3ccncc3)cc2)cc1	-10	5	-1	12	1
COc1ccc(CCNC(=O)c2cc(-c3ccc(C)c(C)c3)nc3ccccc23)cc1OC	-3	-6	1	0	1
Cc1cc([N+](=O)[O-])nn1Cc1ccc(C(=O)N/N=C/c2ccc(F)cc2)cc1	-4	-4	-4	0	0
O=S(=O)(NCc1ccc(Cl)cc1)c1cccc2cccnc12	-2	1	-1	1	0
O=C(Nc1nnc(C2=COCCO2)o1)c1ccc(Br)cc1	-6	-34*	-3	0	0
CCCCCOc1ccc(Cn2c(=O)oc3ccccc32)cc1	-1	-17	-5	6	1
Oc1ccc(Cl)cc1Cc1cc(Cl)ccc1O	13	33	-2	111*	-2
CCOc1ccc(NC(=O)CC2C(=O)N(c3cccc(C)c3)C(=O)N2Cc2cccs2)cc1 (stereo not drawn)	3	14	1	7	-1
Cc1ccccc1-n1c(CSC(=N)N)nc2ccccc2c1=O	2	-42*	5	2	0
COc1cc(NC(=O)C2CCN(S(=O)(=O)c3ccc4c(c3)oc(=O)n4C)CC2)cc(OC)c1	-1	-1	1	5	0
O=C(COC(=O)c1cc2c(s1)CCCC2)Nc1ccc(Cl)cn1	-5	5	-2	3	-1
Cc1c(/C=C(\C#N)C(=O)Nc2cccc(Cl)c2)c2ccccc2n1Cc1ccccc1	-1	6	0	32*	8
COc1ccc(-c2noc(CN(C)C3CCOCC3)n2)cc1	-3	1	32*	3	0
COc1cc(-c2nnc(-c3cccnc3)o2)cc(OC)c1OC	-11	-88*	0	1	1
Cc1nc2nc(C)c(CCC(=O)NCc3cccc(Cl)c3)c(C)n2n1	-2	2	-9	9	0
C#CCOCCOCCOCCNc1nc(N2CCN(C(=O)CCCCCCCCCCNC(=O)[C@H](CCCCN)n3cc(C)nn3)CC2)nc(N2CCN(C(=O)CCCCCCCCCCNC(=O)[C@@H]([C@H](C)O)n3cc(C)nn3)CC2)n1	-2	21	20	34*	0
Cc1cc(C)cc(NC(=O)CNS(=O)(=O)c2ccc3nc(C)sc3c2)c1	-4	24	-4	-2	-1
SMILES	D1 potentiator	D1 antag	TRHR PAM	D1 agonist	TRHR agonist
Cc1cccc(N2CCN(C(=O)CCCn3c(=O)[nH]c4ccsc4c3=O)CC2C)c1 (stereo not drawn)	-3	3	4	1	-1
O=C(Cn1ccc2ccccc2c1=O)N1CCN(Cc2ccc3c(c2)OCO3)CC1	-4	-57*	4	-1	0
O=C(CCc1[nH]c2ccccc2c1Sc1ccccc1)NCCO	-7	6	0	48*	-1
CC(C)C(=O)Nc1sc2c(c1C(N)=O)CCN(Cc1ccccc1)C2	-8	2	3	8	2
Cc1ccc(OC(C)C(=O)Nc2nonc2-c2ccc(Br)cc2)cc1C (stereo not drawn)	-3	3	1	-1	0
COC(=O)Cc1c(C)c2ccc3c(c2oc1=O)CN(Cc1ccccc1OC)CO3	-3	13	2	12	-1
Cc1ccc(C)c(CNC(=O)CCn2cccn2)c1	-4	-14	-1	2	0
Cn1c(SCC(=O)NCC2CCCO2)nnc1-c1ccc(S(=O)(=O)N2CCCC2)cc1 (stereo not drawn)	0	8	38*	3	0
NCCc1c(-c2ccccc2)n(-c2ccccc2)c2ccccc12	1	21	-2	102*	13
COC(=O)CCCNC(=O)c1ccc(OS(=O)(=O)c2cc([N+](=O)[O-])ccc2C)cc1	4	-11	2	63*	-1
COc1cc(OC)cc(C(=O)N[C@H](C(=O)Nc2ccc3c(c2)OCO3)C(C)C)c1	2	-33*	1	3	2
CCn1c(NC2CCCCC2)nc2ccccc21	-7	-34*	2	0	0
CCOC(=O)C1CCCN(C(=O)Cn2nc(CC)n3c(cc4occc43)c2=O)C1 (stereo not drawn)	-2	11	-3	1	0
CC(C)Oc1ccc(CNC(=O)c2sc3ncccc3c2-n2cccc2)cc1	-4	-11	-4	16	0
COc1ccc(C2c3c(-c4ccccc4)n[nH]c3C(=O)N2c2ccc(C(=O)O)cc2)c(OC)c1 (stereo not drawn)	-3	-35*	3	-1	1
Cc1cccc(CN(C(=S)Nc2c(C)cccc2C)c2cccnc2)c1	-6	-33*	-5	7	-1
Cc1ccc2c(c1)cc1c(=O)n(Cc3ccc(Cl)cc3)nc(C)n12	-2	1	1	3	1
CCOc1ccc(C(=O)NCC(=O)NCC(c2cccs2)N2CCOCC2)cc1 (stereo not drawn)	-5	-15	-5	-1	-1
COC(=O)c1ccc2c(c1)N(CC(=O)Nc1cccc(Cl)c1C)C(=O)c1ccccc1S2	-1	12	5	11	2
Cc1ccc(C2C(C#N)=C(N)SC(N)=C2C#N)c(C)c1	-4	-22	-4	51*	-1
CC(C)(CO)Cc1cc(C(C)(C)C)c(O)c(C(C)(C)C)c1	-3	22	21	71*	-1
CCCSc1nnc(N2C(=O)C(O)=C(C(=O)c3ccco3)C2c2ccccc2F)s1 (stereo not drawn)	-4	-15	-3	97*	29
c1ccc(-c2cc(-c3nn4c(-c5ccco5)nnc4s3)c3ccccc3n2)cc1	-6	26	-6	4	-2
CC1=NOC(=O)/C1=C\c1ccc(-c2cccc(Cl)c2)o1	-4	-51*	-14	1	2
CCOc1ccc(NC(=O)CSc2oc(-c3ccco3)nc2S(=O)(=O)c2ccc(Cl)cc2)cc1	2	3	5	25	0
Cc1ccc(CN(Cc2ccco2)C(=O)COc2ccc(C)c(C)c2)cc1	-3	-29	-9	10	1
